# Hit rate of the full screen: of about 2,200 compounds, about 480 (22%) were called active. How the calls were made is not given here. A selection follows. Entries with a potency or affinity are not part of this list.
# Experiment: S. Typhimurium GFP fluorescence modified counterscreen for PhoP regulon inhibitor project dose response (AID 1981)
# Details: 4 h; series mostly up to 150 µM
row,Compound,outcome
1,O=C(c1ccccc1)N1CCN(c2ccc([N+](=O)[O-])c(NCc3ccco3)c2)CC1,inactive
2,C/C(=N/NC(=O)Cc1cccn1C)c1ccccc1,inactive
3,COc1ccc(NC(=O)CCNS(=O)(=O)c2ccc3c(c2)CCC(=O)N3)cc1,inactive
4,O=C(Nc1nccs1)c1cc(-c2ccco2)nc2ccccc12,inactive
5,Cc1cn([C@H]2C[C@H](N=[N+]=[N-])[C@@H](CO)O2)c(=O)[nH]c1=O,inactive
6,COc1cccc(-c2nnc3sc(-c4ccc(C)cc4)nn23)c1,inactive
7,CN(CC(=O)N1CCN(c2ccccn2)CC1)S(=O)(=O)c1ccc2ccccc2c1,inactive
8,Cn1nnnc1SCC(=O)NC1CCCCC1,inactive
9,Nc1nnc(SCc2ccc(F)cc2Cl)s1,inactive
10,Cn1c(C(O)c2ccc(Br)cc2)nc(Cl)c1Cl (stereo not drawn),inactive
11,CCC1C2CN(C(C)=O)CC=C2C(C#N)=C(N)C1(C#N)C#N (stereo not drawn),inactive
12,Clc1ccc(-n2ncc3c(NCc4cccs4)ncnc32)cc1,inactive
13,CCn1c(Cc2ccccc2)nnc1SCC(=O)Nc1nc(C)c(C)s1,inactive
14,Nc1ccc2oc3ccccc3c2c1,inactive
15,CCOc1cc(C2C(C(=O)OC)=C(C)N=C3SCCC(=O)N32)ccc1OC(C)=O (stereo not drawn),inactive
16,CCCn1c(/N=C/c2ccc3c(c2)OCO3)nc2ccccc21,inactive
17,Cc1ccc(NS(=O)(=O)c2ccccc2)c2c1CC(C)(C)O2,inactive
18,COc1ccc(NC(=O)C(Sc2nnc(-c3ccncc3)n2-c2ccccc2C)c2ccccc2)cc1Cl (stereo not drawn),inactive
19,CC(=O)Cn1cnc2sc(-c3ccccc3)cc2c1=O,inactive
20,C/C(=N\Nc1nc2ccccc2[nH]1)c1cccs1,inactive
21,C/C(=N\Nc1nc2ccccc2[nH]1)c1ccc(Cl)s1,inactive
22,O=S(=O)(c1ccc(N2CCCC2c2nc3ccccc3s2)nc1)N1CCOCC1 (stereo not drawn),inactive
23,O=C(/C=C/c1cccs1)N1CCN(Cc2ccc3c(c2)OCO3)CC1,inactive

row,Compound,outcome
1,CC(C)(C)NS(=O)(=O)c1ccc(CCC(=O)N2CCOCC2)cc1,inactive
2,Cc1cc(C(=O)CSc2nnnn2C)c(C)n1-c1ccc2c(c1)OCCO2,inactive
3,COC(=O)c1c(C)oc2ccc(NS(=O)(=O)c3cccs3)cc12,inactive
4,Cc1cc(N/N=C/c2cccc(Cl)c2)nc(NCc2ccccc2)n1,inactive
5,C(=N\N1CCN(Cc2ccccc2)CC1)/c1cccnc1,inactive
6,O=C(Nc1cccc(Cl)c1)C1C2CCC3C(CCC21)C3(Cl)Cl (stereo not drawn),inactive
7,O=C1CC(c2ccccc2)n2ncnc2N1 (stereo not drawn),inactive
8,O=C(NC(NC(=S)Nc1ccc(Cl)cc1)C(Cl)(Cl)Cl)c1ccco1 (stereo not drawn),inactive
9,Cc1onc(-c2ccccc2)c1C(=O)NC(=S)NNC(=O)c1ccc(O)cc1O,inactive
10,FC(F)Oc1ccc(NC(=S)NCc2nc3ccccc3[nH]2)cc1,inactive
11,CCn1c(N)[n+](CC(=O)Nc2ccc(SC(F)F)cc2)c2ccccc21,inactive
12,Cc1ccc2[nH]c3c(NCc4ccccc4)ncnc3c2c1,inactive
13,COC(=O)N1CCN(c2ccc(Cl)c(Cl)c2)CC1,inactive
14,Brc1ccc2nc3c(n2c1)CCCC3,inactive
15,CC(=O)Nc1ccc(C(=O)Nc2nc(-c3cc(C)n(Cc4ccccc4)c3C)cs2)cc1,inactive
16,Cc1ccccc1Nc1nc(-c2sc(NC(=O)c3cccc(Cl)c3)nc2C)cs1,inactive
17,CC(C)Cc1oc(C(=O)O)cc1CN,inactive
18,Nc1nc(C2CCCCC2)cs1,inactive
19,CCN(CC(=O)Nc1ccc(N2CCOCC2)cc1)Cc1nc2ccccc2c(=O)[nH]1,inactive
20,COc1ccc(OC)c(/C=N/NC(=O)c2cc3c(OC)c(OC)ccc3[nH]2)c1,inactive
21,COc1ccc(OC)c(/C=N/NC(=O)Cc2nc3ccccc3[nH]2)c1,inactive
22,C#CCOc1c(Cl)cc(/C=N/O)cc1OC,inactive
23,Cc1nn(-c2ncc(C(F)(F)F)cc2Cl)c(=O)n1-c1cccc(Cl)c1,inactive

row,Compound,outcome
1,Cc1ccc(C)n1-c1cccc(N)c1,inactive
2,O=S1(=O)CC(O)C(Nc2ccccc2Cl)C1 (stereo not drawn),inactive
3,COc1ccccc1NC(=O)Cn1nnc(-c2ccccc2NC(=O)c2cccs2)n1,inactive
4,CCN(CC)S(=O)(=O)c1cccc(NC(=O)Nc2cccc(C(F)(F)F)c2)c1,inactive
5,Fc1cc(Br)ccc1NC(=S)Nc1ccccc1,inactive
6,COC(=O)Cc1ccc(NC(=S)N2CCN(c3ccc(F)cc3)CC2)cc1,inactive
7,O=S(=O)(Nc1ccc2ccccc2c1)c1ccccc1,inactive
8,Cc1scc(C(=O)O)c1-c1c(C(=O)O)csc1C,inactive
9,O=C(c1ccccc1)c1nc2ccccc2n(CCCn2c(=O)c(C(=O)c3ccccc3)nc3ccccc32)c1=O,inactive
10,CCCn1c(NCc2c[nH]c3ccccc23)nc2ccccc21,inactive
11,CCC(C)N1C(=O)/C(=C/c2ccc3c(c2)CCN3CCCCl)C(=O)NC1=S (stereo not drawn),inactive
12,COc1ccc(-n2c(=O)c3ccccc3n(CC(=O)Nc3cc(C)on3)c2=O)cc1OC,inactive
13,CCn1c2ccccc2c2cc(NC(=O)COc3ccccc3)ccc21,inactive
14,CCCSc1nc(N2CCCC2)c2c(c1C#N)CC(C)(C)OC2,inactive
15,c1nc(N2CCC3(CC2)OCCO3)c2c3c(sc2n1)CCCC3,inactive
16,C=CCc1ccccc1OCC(O)CN1CCN(CCN2C(=O)c3cccc4cccc(c34)C2=O)CC1 (stereo not drawn),inactive
17,COc1ccc([N+](=O)[O-])cc1N(CC(O)Cn1nnc2ccccc21)S(=O)(=O)c1ccc(C)cc1 (stereo not drawn),inactive
18,Cc1ccc(/C(O)=C2\C(=O)C(=O)N(CC(C)O)C2c2cccc(F)c2)cc1 (stereo not drawn),inactive
19,COc1ccc(C2CC(c3ccccc3)=NN2C(=O)COC(=O)c2cccnc2)cc1 (stereo not drawn),inactive
20,CCOC(=O)/C=C1\SCC(=O)N1CC(=O)NC1CCCCC1,inactive
21,COC(=O)c1ccc2c(=O)n(CCN3CCOCC3)c(SCC(=O)C(C)(C)C)nc2c1,inactive
22,Cc1nn(-c2ccccc2)c(N2CCCC2)c1/C=N/Nc1ccc(S(N)(=O)=O)cc1[N+](=O)[O-],inactive
23,c1ccc2c(c1)ncn2CCCCOc1ccc2c(c1)CCC2,inactive

row,Compound,outcome
1,Cc1ncoc1C(=O)Nc1cccc(Cl)c1,inactive
2,CC1N(C)c2cc(NC(=O)c3ccco3)ccc2C1(C)C (stereo not drawn),inactive
3,CSc1cccc(NC(=O)c2ccco2)c1,inactive
4,O=C(Nc1ccc2c(c1)oc1ccccc12)N1CCOCC1,inactive
5,O=C(NCC(=O)N(c1cccnc1)C(C(=O)NCc1ccco1)c1ccccc1)c1ccco1 (stereo not drawn),inactive
6,CC(=O)c1c(C)n([O-])c2cc(F)c(F)cc2[n+]1=O,inactive
7,Cc1c(C(=O)Nc2cccc(Cl)c2)c2ccccn2c1CCc1ccncc1,inactive
8,CCOc1ccc(-c2nnc(SCc3nnc(-c4ccccc4)o3)n2-c2ccccc2F)cc1,inactive
9,CCC(CC)NC(=O)COC(=O)c1ccc(OCC(=O)Nc2ccccc2OC)c(OC)c1,inactive
10,Cc1nn(-c2ccccc2)c(C)c1C(=O)OC/C(O)=C(\C#N)c1nc2ccccc2[nH]1,inactive
11,COC(=O)c1sc2nc(CSc3nc4ccc(C)cc4[nH]3)[nH]c(=O)c2c1C,inactive
12,CCOCC(=O)Nc1ccc(F)c(F)c1,inactive
13,Nc1nc(N)nc(-c2ccccc2)n1,inactive
14,O=C(NCCCc1ccccc1)Nc1cccc(Cl)c1,inactive
15,CC(C)(C)c1ccc(NC(=O)COC(=O)c2ccc([N+](=O)[O-])s2)cc1,inactive
16,N/C(=N/OC(=O)c1ccccc1Cl)c1ncc([N+](=O)[O-])s1,inactive
17,O=C(Nc1cccc(Cl)c1)Nc1ccc2c(c1)OCO2,inactive
18,CCOC(=O)Nc1ccc(C)cc1C,inactive
19,CCOC(=O)c1sc(-c2ccc(C(F)(F)F)cc2)nc1O,inactive
20,O=C(NNc1c2ccccc2nc2ccccc12)c1ccccc1O,inactive
21,CC(C)c1ccc(NC(=O)N(CCc2nc3ccccc3[nH]2)C2CCCC2)cc1,inactive
22,Cc1ccc(CNC(=O)Nc2cccs2)cc1,inactive
23,CCCc1cc(C(=O)NNC(=S)NC(C)c2ccccc2)cs1 (stereo not drawn),inactive

row,Compound,outcome
1,Cc1noc(C)c1CSc1nc2ccccc2nc1NS(=O)(=O)c1ccc(Cl)cc1,inactive
2,COc1ccc(C(=O)NC(=S)NCc2ccc(-c3nc4ccccc4o3)cc2)cc1OC,inactive
3,O=C(O)CC(NC(=S)NCc1ccccc1)C(=O)O (stereo not drawn),inactive
4,Cc1cc(Nc2ccc(Cl)cc2)nc(N)n1,inactive
5,O=S(=O)(c1ccc(NC(=S)Nc2ccc3c(c2)OCO3)cc1)N1CCOCC1,inactive
6,CC(C(=O)NC1CCS(=O)(=O)C1)N1C(=O)/C(=C/c2ccc(Cl)cc2)SC1=S (stereo not drawn),inactive
7,O=S1(=O)C=CC(Nc2cccc(Cl)c2)C1 (stereo not drawn),inactive
8,CC1=C(C(=O)OCC2CCCO2)C(c2cccc(C(F)(F)F)c2)C2=C(CC(c3ccco3)CC2=O)N1 (stereo not drawn),inactive
9,CN(CCNS(=O)(=O)c1ccc2c(c1)oc(=O)n2C)Cc1ccccc1,inactive
10,COc1ccc(-c2cnn3c(N)c(S(=O)(=O)C(C)(C)C)cnc23)cc1,inactive
11,CC(=O)Nc1ccc(OC(=O)c2cccnc2)cc1,inactive
12,O=C(N/N=C/c1ccc(Cl)cc1Cl)c1cccc(F)c1,inactive
13,C/C(=C\C(=O)c1cccnc1)Nc1ccc(O)cc1,inactive
14,N/C(=N\OC(=O)COc1ccc(Cl)cc1)c1cccnc1,inactive
15,O=C(N/N=C/C1C(c2ccccc2)C1(Cl)Cl)c1cccc(Cl)c1 (stereo not drawn),inactive
16,N/C(=N\OC(=O)Cc1ccc(Cl)cc1)c1cccnc1,inactive
17,O=C(N/N=C/C1CC=CCC1)c1ccc(Cl)cc1O (stereo not drawn),inactive
18,N#CC(CC(=O)c1ccc(F)cc1)c1ccc2c(c1)OCO2 (stereo not drawn),inactive
19,C/C(=N\NC(=S)Nc1ccc(F)cc1)c1ccc2c(c1)OCCO2,inactive
20,C(=N\c1nc2ccccc2n1CCN1CCCCC1)/c1cccs1,inactive
21,Cc1cccc(C(=O)Nc2nnc(Cc3c[nH]c4ccccc34)s2)c1,inactive

# Source: PubChem BioAssay AID1981 (Southern Research Specialized Biocontainment Screening …, 2009)
